Source: PubChem BioAssay (National Center for Advancing Translational Sciences (NCATS))
Shiga inhibitor – inhibitors of Shiga toxin in Vero cells | Vero cells, Shiga toxin protein synthesis inhibition reporter | inhibition, % at 38.7 µM | 290,000 tested, 9.2% active | AID 2315; in the data active means inhibition mostly above about 28%, no sharp cut-off; inactive means mostly below about 43%
MARV entry inh – blocks Marburg virus binding to or entry into cells | Marburg virus pseudotyped entry inhibition, cell reporter | Potency, µM (series often up to 37.8 µM), most hits filed as inhibitors | 300,000 tested, 1.8% active; calls by dose curve; tested in HEK293 cells
Cycloheximide cs – counter-screen for Shiga toxin inhibitors: cycloheximide protein synthesis inhibition; cell reporter, cycloheximide protein synthesis inhibition counterscreen; max response, %; 300,000 tested, 12% active; in the data active means max response mostly above about 13%, no sharp cut-off; inactive means mostly below about 14%; further: read at 38.3 µM for the half of the compounds with a filed dose
LASV entry inh – blocks Lassa virus binding to or entry into cells. Lassa virus pseudotype entry inhibition, cell reporter. Potency, µM (highest dose often 37.9 µM), actives largely listed as inhibitors. 300,000 tested, 1.2% active. AID 540256; calls by dose curve; tested in HEK293 cells; further: nearly all actives have a fitted effect of over 50% in size
Hits are given with their value. The list is not random: actives were taken first. Their share in the collection is about 12%.

COc1ccc(NS(=O)(=O)c2cccc(NC(=O)c3ccc(Cl)nc3)c2)cc1 was read as Shiga inhibitor inactive, MARV entry inh inconclusive, Cycloheximide cs inactive and LASV entry inh 5µM.
Screening COc1ccccc1N1CCN(C(=O)c2oc3ccc(Br)cc3c2C)CC1 returned Shiga inhibitor inactive, MARV entry inh inconclusive, Cycloheximide cs inactive and LASV entry inh inconclusive.
O=C(O)c1ccc(-c2nnc(-c3ccccc3)o2)cc1 was read as Shiga inhibitor 42 and Cycloheximide cs 27.
For Cc1ccc(-c2nnc(-c3ccc(NC(=O)c4ccco4)cc3)o2)cc1 the results were Shiga inhibitor inactive, MARV entry inh inconclusive, Cycloheximide cs inactive and LASV entry inh inactive.
`COc1ccc(N2CCN(C(=O)c3ccc4nc(N5CCC(C)CC5)sc4c3)CC2)cc1` gave MARV entry inh inactive and LASV entry inh inconclusive.
For O=C(CN(C(=O)c1csnn1)c1cccc2c1CCCC2)NCc1ccccc1 the results were Shiga inhibitor inactive, MARV entry inh inactive, Cycloheximide cs inactive and LASV entry inh inconclusive.
`CCN(C(=O)COc1cccc2cccnc12)C1CCS(=O)(=O)C1` (stereo not drawn) gave Shiga inhibitor inactive and Cycloheximide cs inactive.
c1ccc(Cc2nc(-c3ccccn3)no2)cc1 was read as Shiga inhibitor 94.2, MARV entry inh inactive, Cycloheximide cs 50.2 and LASV entry inh inconclusive.
For Cc1ccc(C(=O)Nc2nc3c(s2)CCCC3)o1 the results were Shiga inhibitor inactive, MARV entry inh inconclusive, Cycloheximide cs inactive and LASV entry inh inconclusive.
For COc1ccc2c(CN3CC=C(c4ccccc4)CC3)cc(=O)oc2c1 the results were Shiga inhibitor inactive, MARV entry inh inconclusive, Cycloheximide cs 28.8 and LASV entry inh inactive.
Screening COc1cccc(/C=N/NC(=O)N/N=C/c2cccc(OC)c2O)c1O returned MARV entry inh 4.47µM, Cycloheximide cs 25.5 and LASV entry inh inconclusive.
For CCCn1c(=O)c2[nH]c(-c3ccc(S(=O)(=O)O)cc3)nc2n(CCC)c1=O the results were MARV entry inh inconclusive and LASV entry inh inactive.
For COc1ccc(NC(=O)c2sccc2C)cn1 the results were Shiga inhibitor 88.8, MARV entry inh inconclusive, Cycloheximide cs 42.7 and LASV entry inh inactive.
For CCOC(=O)C1CCCN(C(=O)c2cc3c(C)nc4ccccc4c3o2)C1 (stereo not drawn) the results were Shiga inhibitor inactive, MARV entry inh inconclusive, Cycloheximide cs inactive and LASV entry inh inconclusive.
`C=C(C)[C@]12C[C@@H](C)[C@@]34OC(Cc5ccccc5)(O[C@@H]1[C@@H]3C=C(COC(=O)Cc1cc(OC)c(O)cc1I)C[C@]1(O)C(=O)C(C)=C[C@@H]41)O2` gave Shiga inhibitor inactive and Cycloheximide cs inactive.
CC1CN(CCOCCOc2ccccc2-c2ccccc2)CC(C)O1 (stereo not drawn) was read as Cycloheximide cs inactive.
For O=C(O)COc1ccccc1/C=N/NC(=O)c1ccc(F)cc1 the results were Shiga inhibitor inactive, MARV entry inh inconclusive, Cycloheximide cs inactive and LASV entry inh inactive.
For COc1ccccc1C1C2C(=O)N(c3ccccc3)C(=O)C2ON1c1ccccc1 (stereo not drawn) the results were Shiga inhibitor inactive, MARV entry inh inactive, Cycloheximide cs inactive and LASV entry inh inactive.
Screening Cc1cccc(Cl)c1NC(=O)N1CCCN(c2nc3ccc(Cl)cc3s2)CC1 returned Shiga inhibitor 44 and Cycloheximide cs 25.
`COc1ccccc1NC(=O)c1c(C)cc(C)nc1SCC(=O)Nc1ccc(C)c(C)c1` gave MARV entry inh 7.9µM and LASV entry inh inactive.
CCCCCc1nc(-c2nonc2N)no1 was read as Shiga inhibitor inactive, MARV entry inh inactive, Cycloheximide cs inactive and LASV entry inh inactive.
COc1c(C)cccc1C(=O)Nc1ccc(-c2nc3ccccc3s2)c(Cl)c1 was read as MARV entry inh inactive and LASV entry inh inactive.
Screening N#Cc1ccccc1OCC(=O)N(C1CCCCC1)C1CCS(=O)(=O)C1 (stereo not drawn) returned MARV entry inh inactive and LASV entry inh inactive.
O=C(Nc1ccc(N2CCOCC2)cc1)c1cn2ccccc2n1 was read as Shiga inhibitor 56, MARV entry inh inconclusive, Cycloheximide cs 47 and LASV entry inh 7.9µM.
For Cc1ccc2nc(-c3ccc(NC(=O)COC(=O)c4ccc([N+](=O)[O-])o4)cc3)sc2c1 the results were Shiga inhibitor 91, MARV entry inh 4µM, Cycloheximide cs 53 and LASV entry inh 7.1µM.
Screening CCOCCCNCc1ccc(OCc2ccccc2Cl)cc1 returned Shiga inhibitor inactive, MARV entry inh inconclusive, Cycloheximide cs inactive and LASV entry inh inactive.
Screening C/C(=N/NC(=O)CNC(=O)c1ccccn1)c1ccccc1 returned Shiga inhibitor inactive, MARV entry inh inactive, Cycloheximide cs inactive and LASV entry inh inactive.
Screening Cc1cc(C(=O)CSc2nnc(Cc3ccccc3)o2)c(C)n1Cc1ccc2c(c1)OCO2 returned Shiga inhibitor inactive, MARV entry inh inactive, Cycloheximide cs inactive and LASV entry inh inactive.
For CCc1cc(C(=O)Nc2ccc(OC)nc2)sc1C the results were MARV entry inh inconclusive and LASV entry inh inactive.
For O=C(NC1CCCCCCC1)c1c(O)c2ccccc2[nH]c1=O the results were Shiga inhibitor 47, MARV entry inh inactive, Cycloheximide cs 16 and LASV entry inh inactive.
Screening COc1cc(OC)cc(-c2nnc(SCC(=O)Nc3cccc(C(=O)O)c3)s2)c1 returned Shiga inhibitor inactive, MARV entry inh inactive, Cycloheximide cs inactive and LASV entry inh inactive.
C/C(=N\NC(=O)CCn1nnc2ccccc21)c1ccco1 was read as Shiga inhibitor inactive and Cycloheximide cs 19.
Screening COc1cc(/C=N/NC(=O)c2ccoc2C)cc(OC)c1OC returned MARV entry inh inactive and LASV entry inh inactive.
For Fc1ccc(-c2csc(N3CCC(c4ccccc4)C3)n2)cc1 (stereo not drawn) the results were Shiga inhibitor 94, MARV entry inh inconclusive, Cycloheximide cs 76 and LASV entry inh inconclusive.
Screening CCc1ccc(NC(=O)CCc2nnc3ccc(N4CCCC4)nn23)cc1 returned Shiga inhibitor inactive and Cycloheximide cs inactive.
For O=C(c1ccccc1)c1cc2ccc(O)cc2oc1=O the results were Shiga inhibitor inactive, MARV entry inh inactive, Cycloheximide cs 20.9 and LASV entry inh inactive.
Screening O=C(Nc1cccc(C(F)(F)F)c1)c1ccc2c(c1)nnn2C1CCCC1 returned LASV entry inh inactive.
Screening COc1ccc2c(c1)C(c1cc(OC)c(OC)c(OC)c1)CC(=O)O2 (stereo not drawn) returned Shiga inhibitor inactive and Cycloheximide cs inactive.
O=[N+]([O-])c1ccc(SCc2c(F)cccc2Cl)nc1 was read as Shiga inhibitor inactive, MARV entry inh inconclusive, Cycloheximide cs 19 and LASV entry inh inactive.
Screening N#C/C(=C\c1ccco1)C(=O)NCc1ccccc1 returned Shiga inhibitor 40.6 and Cycloheximide cs 35.4.
For COc1ccccc1N1CCN(C(=O)CN(C)S(=O)(=O)c2cc(C)ccc2OC)CC1 the results were Shiga inhibitor inactive, MARV entry inh inconclusive, Cycloheximide cs inactive and LASV entry inh inactive.
Cc1cc(C(=O)N/N=C/c2ccc3c(c2)OCO3)c(C)o1 was read as Shiga inhibitor 54.8, MARV entry inh inactive, Cycloheximide cs 42.3 and LASV entry inh inactive.
For O=C(c1ccccc1Cl)n1nc(-c2cccnc2)nc1NCc1ccc(F)cc1 the results were MARV entry inh inactive and LASV entry inh inactive.
Screening COc1ccc(-c2csc(NC(=O)c3ccccc3F)n2)cc1 returned Cycloheximide cs 15.
